Assay [1] can be described thus: anti-His antibody binders, primary screen, artefact control for SMM control protein annotation, biochemical, small-molecule microarray, 635 nm fluorescence (AID 1128).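 Also: score merges feature fluorescence with signal-to-noise for each printed compound spot.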 The following applies: anti-His Alexa647 antibody binding, higher = more signal.
Assay [2] relates to Human papillomavirus type 1a E7 protein (residues 1-88). In words: HPV1a E7 small-molecule binders, primary screen, biochemical, small-molecule microarray, residues 1-88, 635 nm (AID 1129). As to conditions: small-molecule microarray binding, fluorescence 635 nm; higher = more signal.
The target of assay [3] is Focal adhesion kinase 1 (Homo sapiens) (UniProt Q05397). Nature of the assay: small-molecule microarray binders of FAK, primary screen, biochemical, 635/667 nm fluorescence, BSA, DTT (AID 1130).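 Also: composite of spot emission at 667 nm and signal to noise over triplicate slides.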 As to conditions: PTK2 binding, 635 nm fluorescence, higher = more signal.
For assay [4], the system named is Fibrinogen (Alexa647-labelled). Nature of the assay: fibrinogen binders on compound microarrays, profiling panel, artefact control for SMM control-protein annotation, biochemical, small-molecule microarray, 635/667 nm fluorescence (AID 1131).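 Also: z-score merges 667 nm fluorescence with per-spot signal-to-noise over triplicate slides.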 The following applies: fibrinogen-A647 binding fluorescence, higher = more signal.
The target in assay [5] is Follistatin (Homo sapiens) (UniProt P19883). Nature of the assay: follistatin binders on small-molecule microarrays, primary screen, biochemical, small-molecule microarray, 635/667 nm fluorescence (AID 1132). As to conditions: FST binding, 635 nm fluorescence, higher = more signal.
For assay [6], the target named is Fibroblast growth factor 2 (Homo sapiens) (UniProt P09038). Nature of the assay: FGF2 binders on small-molecule microarrays, primary screen, biochemical, small-molecule microarray, 635/667 nm fluorescence (AID 1133). The following applies: small-molecule microarray binding, FGF2, fluorescence 635/667; higher = more signal.
Assay [7] can be described thus: mitochondrial membrane potential change in A549 cells, profiling panel, cell-based, JC-1 fluorescence, basal, 24 h, 100 nL (AID 1138).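 Also: A549 lung adenocarcinoma cells under basal conditions with no added stimulus; test concentration not given here.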 As to conditions: higher = more signal.
In assay [8] the test system is Lefty1. Nature of the assay: Lefty1 binders on small-molecule microarrays, primary screen, biochemical, small-molecule microarray, 635/667 nm fluorescence (AID 1139). The following applies: small-molecule microarray binding, fluorescence 635/667; higher = more signal.
Assay [9] concerns wheat germ agglutinin (Triticum aestivum), Alexa647-labelled. In words: wheat germ agglutinin binders on compound microarrays, profiling panel, artefact control for SMM control-protein annotation, biochemical, small-molecule microarray, 635/667 nm fluorescence (AID 1140).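 Also: score merges 667 nm feature emission with signal to noise over triplicate slides.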 The following applies: WGA-A647 binding, 635 nm fluorescence, higher = more signal.
Assay [10] deals with Luciferin 4-monooxygenase (Photinus pyralis) (UniProt P08659). Nature of the assay: firefly luciferase enzyme inhibitors, primary screen, biochemical, luminescence, purified enzyme, 2006 set (AID 1141).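 Also: cell-free assay with purified firefly luciferase at 100 ng per well in PBS; test concentration not given here.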 As to conditions: SteadyGlo luminescence, 30 min, higher = more signal, called active from +8 up or from −8 down.

Structures are written as SMILES. Calls of active or inactive are those of the source.

Sequence of Luciferin 4-monooxygenase (Photinus pyralis) (P08659 whole entry, looked up): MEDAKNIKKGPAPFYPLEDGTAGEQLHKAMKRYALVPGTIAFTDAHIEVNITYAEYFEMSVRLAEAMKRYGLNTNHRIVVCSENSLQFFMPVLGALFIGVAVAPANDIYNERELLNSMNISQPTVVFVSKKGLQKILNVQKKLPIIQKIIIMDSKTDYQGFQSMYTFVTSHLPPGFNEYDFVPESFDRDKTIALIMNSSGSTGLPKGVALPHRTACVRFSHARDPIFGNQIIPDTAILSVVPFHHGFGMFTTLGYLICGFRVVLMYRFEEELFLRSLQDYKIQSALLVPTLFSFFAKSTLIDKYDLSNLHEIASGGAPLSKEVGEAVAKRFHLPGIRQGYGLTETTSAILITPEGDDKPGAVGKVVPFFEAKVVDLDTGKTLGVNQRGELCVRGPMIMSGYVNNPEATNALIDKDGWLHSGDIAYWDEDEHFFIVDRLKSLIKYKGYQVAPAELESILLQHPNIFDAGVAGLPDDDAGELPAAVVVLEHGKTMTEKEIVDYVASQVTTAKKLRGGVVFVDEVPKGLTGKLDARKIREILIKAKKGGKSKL
Sequence of Follistatin (Homo sapiens) (P19883 whole entry, looked up): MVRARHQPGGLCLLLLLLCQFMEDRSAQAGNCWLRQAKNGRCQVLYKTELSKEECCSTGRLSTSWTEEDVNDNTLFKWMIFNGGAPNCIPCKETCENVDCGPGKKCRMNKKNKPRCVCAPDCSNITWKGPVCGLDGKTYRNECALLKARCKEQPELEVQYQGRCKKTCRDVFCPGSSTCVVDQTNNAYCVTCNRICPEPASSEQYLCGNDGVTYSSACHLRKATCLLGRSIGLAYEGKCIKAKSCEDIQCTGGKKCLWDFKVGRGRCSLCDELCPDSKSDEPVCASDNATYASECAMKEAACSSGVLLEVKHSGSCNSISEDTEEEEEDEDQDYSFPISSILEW
Sequence of Focal adhesion kinase 1 (Homo sapiens) (Q05397 whole entry, looked up): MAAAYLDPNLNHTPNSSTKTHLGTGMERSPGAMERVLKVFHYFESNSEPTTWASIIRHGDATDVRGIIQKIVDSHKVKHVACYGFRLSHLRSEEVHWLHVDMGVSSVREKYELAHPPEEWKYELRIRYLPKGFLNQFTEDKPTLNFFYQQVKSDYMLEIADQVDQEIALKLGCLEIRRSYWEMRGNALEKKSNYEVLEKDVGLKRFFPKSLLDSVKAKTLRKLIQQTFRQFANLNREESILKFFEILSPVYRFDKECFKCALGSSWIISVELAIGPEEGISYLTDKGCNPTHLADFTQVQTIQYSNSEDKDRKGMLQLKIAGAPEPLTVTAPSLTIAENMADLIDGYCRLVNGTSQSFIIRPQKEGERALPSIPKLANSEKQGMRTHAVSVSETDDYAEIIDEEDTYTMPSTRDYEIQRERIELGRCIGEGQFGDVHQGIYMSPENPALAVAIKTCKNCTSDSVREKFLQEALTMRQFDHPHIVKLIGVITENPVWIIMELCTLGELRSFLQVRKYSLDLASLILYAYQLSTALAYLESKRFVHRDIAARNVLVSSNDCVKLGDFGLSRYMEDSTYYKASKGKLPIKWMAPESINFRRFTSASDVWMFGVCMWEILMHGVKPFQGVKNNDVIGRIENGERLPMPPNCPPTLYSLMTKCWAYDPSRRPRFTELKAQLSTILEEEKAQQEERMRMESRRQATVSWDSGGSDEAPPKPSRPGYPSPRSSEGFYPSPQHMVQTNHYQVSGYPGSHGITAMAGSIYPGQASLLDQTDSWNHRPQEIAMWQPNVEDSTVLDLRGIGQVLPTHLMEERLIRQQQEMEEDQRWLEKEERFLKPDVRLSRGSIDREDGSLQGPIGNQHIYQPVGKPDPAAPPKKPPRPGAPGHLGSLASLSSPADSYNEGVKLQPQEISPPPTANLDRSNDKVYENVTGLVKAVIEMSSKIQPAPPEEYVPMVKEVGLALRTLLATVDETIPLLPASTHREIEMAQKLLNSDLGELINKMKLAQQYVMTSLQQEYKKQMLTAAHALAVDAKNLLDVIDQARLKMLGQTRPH
Sequence of Fibroblast growth factor 2 (Homo sapiens) (P09038 whole entry, looked up): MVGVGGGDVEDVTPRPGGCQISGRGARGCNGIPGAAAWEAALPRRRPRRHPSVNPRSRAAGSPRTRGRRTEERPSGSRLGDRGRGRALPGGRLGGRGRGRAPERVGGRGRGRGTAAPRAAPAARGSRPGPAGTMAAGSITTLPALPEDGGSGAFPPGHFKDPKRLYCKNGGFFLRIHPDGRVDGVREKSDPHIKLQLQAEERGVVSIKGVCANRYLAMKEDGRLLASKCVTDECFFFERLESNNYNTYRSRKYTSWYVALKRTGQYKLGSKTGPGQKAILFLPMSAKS

Consider `COCCOC(=O)N1C(=O)[C@@]2(c3cc(C#CCCO)ccc31)[C@H](c1ccccc1OCCO)N1[C@H](c3ccccc3)[C@H](c3ccccc3)OC(=O)[C@H]1[C@@H]2C(N)=O`, for which the composite z-score in assay [1] amounted to 1.75; in assay [2] it was 1.24; in assay [3], 0.621; in assay [4] it was 0.996; in assay [5], 1.02; in assay [6], 0.963. For the same compound, the composite z-score in assay [8] was 0.78; in assay [9] it was 0.246. Besides, the z-score was -0.0726 in assay [7] and 0.85 (inactive) in assay [10].
With `COc1ccc([Si](C)(C)[C@@H]2[C@@H](CC(=O)N(CCO)Cc3ccccc3)O[C@]3(C(=O)N(Cc4ccc(I)cc4)c4ccccc43)[C@H]2C)cc1`, the composite z-score in assay [1] amounted to 1.9; in [2], 0.32; in assay [3] it was 0.385; in assay [4], 0.391; in [5], 1.49; in assay [6], 1.66. The composite z-score is 1.53 in assay [8] and -0.0349 in [9]. The z-score was -0.472 in assay [7] and 0.249 (inactive) in assay [10].
Consider `O=C(NCc1ccccc1)[C@@H]1c2ccccc2C(=O)N(Cc2ccc(OC(F)(F)F)cc2)[C@H]1c1ccc(CO)cc1`, for which the composite z-score is 2.71 in [1]; 0.277 in [2]; 0.442 in [3]; -0.222 in assay [4]; 0.616 in assay [5]; 0.0415 in assay [6]. Moreover, the composite z-score in assay [8] was -0.9; in assay [9], -0.416. Moreover, the z-score in [7] is 2.79; in assay [10], -0.828 (inactive).
Consider `COC(=O)[C@@]1(Cc2ccccc2)[C@H]2c3cc(C(=O)N4CCCC4)n(Cc4ccc(OC)c(OC)c4)c3C[C@H]2CN1C(=O)c1ccccc1`, for which the composite z-score in [1] is 0.682; in assay [2] it was 1.27; in [3] it was 0.916; in assay [4], 1.03; in [5] it was 0.528; in [6], -0.502. The values for the composite z-score in assay [8] and in assay [9] were -0.115 and 0.863, respectively. Moreover, the results for the z-score in [7] and in assay [10] were 1.99 and 2.75 (inactive), respectively.
In the case of `COC(=O)[C@@]1(Cc2ccccc2)[C@H]2c3cc(C(=O)N(C)C)n(CCO)c3C[C@H]2CN1C(=O)c1ccccc1`, the composite z-score is 1.86 in assay [1]; 1.16 in assay [2]; 1.89 in assay [3]; 1.02 in assay [4]; -0.535 in assay [5]; -0.541 in [6]. Also, the composite z-score is -0.986 in [8] and 1.41 in assay [9]. In addition, the z-score in assay [7] was 0.628; in assay [10], 2.11 (inactive).
As to `C=CC1c2cc(O)c(OC)cc2CCN1C` (stereo not given), the composite z-score was 0.586 in [1]; -1.39 in assay [2]; -0.636 in assay [3]; -0.934 in assay [4]; -0.424 in assay [5]; -0.475 in [6]. The composite z-score is -1.23 in assay [8] and 0.356 in assay [9]. Also, the z-score in assay [7] is -0.0592; in [10], -0.0535 (inactive).
In the case of `O=C(NCc1ccc(F)cc1)[C@H]1C[C@H]2C(=O)N3CCC[C@H]3C(=O)N2[C@H]1c1ccc(O)cc1`, the composite z-score was -0.279 in assay [1]; -0.825 in assay [2]; -0.753 in [3]; 0.137 in [4]; 0.699 in [5]; 0.75 in assay [6]. The composite z-score is -0.557 in [8] and -0.554 in assay [9]. For the same compound, the results for the z-score in assay [7] and in assay [10] were -0.0591 and -0.0877 (inactive), respectively.
Turning to `C=C(CCCC)/C(=C/C[C@H](OC(=O)c1ccncc1)c1ccccc1OCCO)c1cc(C(=O)OC)ccc1OC`, the composite z-score was determined as 2.75 in [1]; 0.488 in assay [2]; 0.0357 in assay [3]; 0.013 in assay [4]; 0.95 in assay [5]; 0.969 in assay [6]. The composite z-score in [8] was 0.979; in assay [9], -0.0208. The z-score was 2.03 in [7] and -0.776 (inactive) in assay [10].
In the case of `CC(C)N1C(=O)c2ccccc2[C@@H](C(=O)NCC(F)(F)F)[C@@H]1c1ccc(CO)cc1`, the composite z-score in assay [1] is -0.0668; in [2], 0.0715; in assay [3] it was 0.284; in assay [4] it was -0.537; in [5], 0.527; in assay [6], 0.0683. In addition, the composite z-score was -0.232 in assay [8] and -0.348 in [9]. Further, the values for the z-score in assay [7] and in [10] were 1.41 and -0.189 (inactive), respectively.
With `COCCCNC(=O)[C@@]1(CCS(=O)(=O)c2ccccc2)COC(c2ccc(OCCCO)cc2)=N1`, the composite z-score turned out to be 3.75 in assay [1]; 0.92 in assay [2]; 0.394 in assay [3]; 1.02 in assay [4]; 1.31 in [5]; 0.194 in assay [6]. The composite z-score in assay [8] is -0.0951; in [9], 1.59. Moreover, the z-score in assay [7] is 0.206; in [10], -0.0482 (inactive).
Take `O=C(NCC(O)CO)C1N=C(c2ccc(OCCCO)cc2)N(c2ccccc2)O1` (stereo not given): the composite z-score is 0.703 in [1]; 0.697 in [2]; -0.102 in assay [3]; 0.0565 in [4]; 1.38 in assay [5]; 1.32 in assay [6]. Further, the composite z-score in assay [8] was determined as 0.876; in assay [9], 0.471. The results for the z-score in assay [7] and in assay [10] were 0.42 and -10.9 (active), respectively.
Consider `O=C1O[C@H](c2ccccc2)[C@H](c2ccccc2)N2[C@H]1[C@@H](C(=O)N1CCN(c3ncccn3)CC1)[C@]1(C(=O)Nc3ccc(C#CCCO)cc31)[C@H]2c1ccc(O)cc1`, for which the composite z-score turned out to be 0.144 in [1]; 0.762 in [2]; 1.38 in assay [3]; 0.888 in assay [4]; 0.809 in assay [5]; 0.115 in assay [6]. Moreover, the composite z-score in assay [8] was determined as 0.186; in assay [9], 0.766. In addition, the z-score in assay [7] was -0.683; in assay [10], -0.538 (inactive).
As for `O=C(NCCN1CCOCC1)[C@@H]1c2ccccc2C(=O)N(Cc2ccc(OC(F)(F)F)cc2)[C@H]1c1ccc(CO)cc1`, the composite z-score is 1.97 in assay [1]; 0.292 in [2]; 0.022 in assay [3]; -0.419 in assay [4]; 0.0596 in [5]; -1.23 in [6]. For the same compound, the composite z-score in [8] is -0.332; in assay [9], -0.109. For the same compound, the z-score in assay [7] was 2.22; in assay [10], -0.408 (inactive).
With `COc1cc(CO)cc(I)c1O[C@H]1C=C(C(=O)NCCO)C[C@@H](NC2CCCCCC2)[C@@H]1O`, the composite z-score in [1] was 0.34; in assay [2], 1.14; in assay [3] it was -0.433; in assay [4] it was 0.794; in [5] it was 0.931; in assay [6], 1.01. Also, the composite z-score in assay [8] was found to be 1.37; in assay [9] it was 0.246. Besides, the z-score in assay [7] is 1.88; in assay [10], 4.69 (inactive).
Turning to `O=C1C[C@@](C(=O)O)(c2ccc([N+](=O)[O-])cc2)[C@@H](c2ccc(CO)cc2)N1C1CCCCC1`, the composite z-score in [1] worked out at 1.82; in [2], 1.23; in [3], 0.54; in [4], 0.953; in assay [5], 1.01; in assay [6] it was 0.26. Also, the composite z-score in assay [8] stood at 0.312; in assay [9], 0.92. Also, the figures for the z-score in assay [7] and in assay [10] were 0.57 and -1.81 (inactive), respectively.
Take `C#CCN1[C@@H](Cc2ccccc2)C(=O)O[C@H](Cc2ccccc2)[C@@H]1/C=C/C1CC1`: the composite z-score in assay [1] was 1.3; in assay [2], 1.01; in assay [3], 0.0423; in assay [4], -0.287; in assay [5], 1.27; in [6], 0.43. Besides, the composite z-score in [8] is 1.1; in assay [9], 0.884. Besides, the z-score in assay [7] was 4.04; in assay [10], -0.415 (inactive).

The record behind these values is PubChem BioAssay.
